“And” between values parts separate entries of the source, which are not always exact repeats. Equal entries are not always repeated. Values without a mark were called inactive. Inconclusive results are not listed. The source made the active and inactive calls. Unless noted, calls come from the whole dose curve; as a rule, active = well fitted curve in the direction sought with a large enough effect in the repeat runs; inconclusive = weak or mixed curves; inactive = no such curve, though single readings can be large; an effect the other way counts as inactive or inconclusive.

Assay [1] can be described thus: qHTS assay to identify small molecule agonists of H2AX (AID 1224845; active = well fitted activation curve with a large enough effect in the signal ratio in the repeat runs, not every such curve was filed as active; the % refers to the signal ratio; note: potency is the fitted concentration of half-maximal effect). In a few lines: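 Wild-type CHO-K1 cells plated overnight, then exposed 3 hr at 37C to compounds at 15 concentrations (0.76% DMSO). Lysed, then HTRF anti-pH2AX(S139)-cryptate/anti-H2AX-d2 detection after 24 hr at room temperature; emissions 665 and 620 nm.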
Assay [2] in a line: qHTS assay to identify small molecule agonists of the hypoxia (HIF-1) signaling pathway (AID 1224846; active = well fitted activation curve with a large enough effect in the signal ratio in the repeat runs, not every such curve was filed as active; the % refers to the signal ratio). In a few lines:
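Agonist mode reporter screen. ME-180 cells stably expressing bla under HRE control received test compounds in DMSO for 17 hrs (37C, 5% CO2), and beta-lactamase activity was then detected with the CCF4-AM FRET substrate.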

Assay [3] is described as follows: qHTS RealTime-Glo MT Cell Viability Assay in HepG2 cells - 24 hour (AID 1224867). Note: nearly all actives have a fitted effect of over 50% in size. Note: potency is the fitted concentration of half-maximal effect. Put shortly:
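Compound treatment began 5 h after plating HepG2 cells (600/well) with NanoLuc luciferase and prosubstrate. Plates stayed at 37 C for 40 h; luminescence was captured at six time points, 0 h through 40 h.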

A short description of assay [4]: qHTS RealTime-Glo MT Cell Viability Assay in HEK293 cells - 32 hour (AID 1224868). Note: nearly all actives have a fitted effect of over 50% in size. Note: potency is the fitted concentration of half-maximal effect. Put shortly: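 Quantitative high-throughput screen of the Tox21 10K library in HEK293: cells and RealTime-Glo reagents plated together, compound added at 5 h, luminescence monitored through 40 h at 37 C.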
Assay [5] in a line: A CellTox Green Cytotoxicity Assay to monitor cytotoxicity in HEK293 cells - 0 hour (AID 1224869). Note: nearly all actives have a fitted effect of over 50% in size. Note: potency is the fitted concentration of half-maximal effect. In a few lines:
(§1)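 Dead-cell fluorescence measured kinetically: asymmetric cyanine dye, HEK293, 600 cells/well, 5 h settle, 23 nL cpd/DMSO, 37 C, reads 0–40 h every 8 h.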

Assay [6] in a line: qHTS RealTime-Glo MT Cell Viability Assay in HepG2 cells - 40 hour (AID 1224870). Note: nearly all actives have a fitted effect of over 50% in size. Note: potency is the fitted concentration of half-maximal effect. Put shortly: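 HepG2 cells mixed with RealTime-Glo MT reagents (NanoLuc plus cell-permeant prosubstrate) were seeded at 600 cells/well, incubated 5 h at 37 C/5% CO2, then pinned with compounds in DMSO; nonlytic luminescence tracked viability during 40 h treatment.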
A short description of assay [7]: A CellTox Green Cytotoxicity Assay to monitor cytotoxicity in HEK293 cells - 40 hour (AID 1224871). Note: nearly all actives have a fitted effect of over 45% in size. Note: potency is the fitted concentration of half-maximal effect. Put shortly:
as §1

Assay [8] is described as follows: qHTS assay to identify small molecule agonists of H2AX - cell viability counter screen (AID 1224847; calls by dose curve; note: nearly all actives have a fitted effect of over 30% in size; note: potency is the fitted concentration of half-maximal effect). In a few lines:
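CHO-K1 cells plated overnight at 37C, then exposed 3 h at 37C to compounds at 15 concentrations (0.76% DMSO final). Viability by CellTiter-Glo luminescence after 30 min at room temperature.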

The nature of assay [9]: qHTS assay to identify small molecule antagonists of the estrogen related receptor (ERR) signaling pathway from Tox21 library (AID 1224848). Note: nearly all actives have a fitted effect of over 50% in size. Note: potency is the fitted concentration of half-maximal effect. In a few lines:
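First, 2,000 ERR cells per well were plated and held 6 h at 37 C/5% CO2. Next, compounds in DMSO were pinned in and left 18 h at 37 C. Finally, ONE-Glo was added and luminescence read after 30 min at room temperature.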

Assay [10] in a line: qHTS assay to identify small molecule agonists of the estrogen related receptor (ERR) signaling pathway from Tox21 library (AID 1224849; calls by dose curve; note: nearly all actives have a fitted effect of over 15% in size). As to conditions: ERR reporter cell line, ONE-Glo luciferase, 18 h; at 92.4 µM (top of the series) unless noted. Put shortly:
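Quantitative HTS in agonist format: NTP ERR cell line, compounds transferred in DMSO after 6 h plating, 18 h incubation at 37 C, ONE-Glo luminescence endpoint.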
% is set by controls: 0 for no effect and ±100 for the full control effect.

Take `NNC(=O)c1cccc(C(=O)NN)c1`: the Potency result in assay [1], in [2], in [3], in [4], in [5] and in assay [6] was “inactive” each time. In [7], the Potency entry is “inactive”.
For the molecule `CCCCCCCCOc1ccccc1C(=O)Nc1ccc(C(=O)OCC[N+](C)(CC)CC)cc1`, the Potency result in assay [1], in assay [2], in assay [5] and in assay [6] was “inactive” throughout. For the same molecule, the Potency in [8] was 24.7 µM (active); in assay [4], 19 µM (active).
On to `CSc1cnc(C)cn1`, for which the Potency entry in assay [1], in assay [2], in assay [8], in assay [3], in [4] and in assay [6] was “inactive” in each case. In addition, the Potency is 56.4 µM (active) in [5] and 89.4 µM (active) in assay [7].
As to `CCCCCCCC/C=C/CCCCCCCC1=NCCN1CCO`, the Potency entry in assay [1] and in assay [5] was “inactive” in each case. Besides, the Potency in [8] was 101 µM (active); in [9], 54.5 µM (active); in assay [3], 17.4 µM (active); in [4], 19.5 µM (active); in assay [6] it was 17.4 µM (active); in [7], 30.9 µM (active). Also, in assay [10], the activity change, positive = activation was -79.9%.
With `CN(C)C(=O)C1(N2CCCCC2)CCN(CC[C@@]2(c3ccc(Cl)c(Cl)c3)CN(C(=O)c3ccccc3)CCO2)CC1`, the Potency in assay [1] was 47.2 µM (active); in [8], 52.9 µM (active); in [9] it was 28.6 µM (active); in assay [3], 20.4 µM (active); in assay [4], 10.2 µM (active); in [6], 18.2 µM (active). Further, in [10], the activity change, positive = activation is -73.9%. Moreover, the Potency result in [5] is “inactive”.
`CCCCCCCCCCCCCCCC[N+](C)(C)CCN(Cc1ccc(OC)cc1)c1ncccn1`: the Potency entry in [1] and in assay [5] was “inactive” in each case. Moreover, the Potency in assay [8] was 43.8 µM (active); in [9] it was 21.1 µM (active); in assay [3], 6.74 µM (active); in [4], 0.952 µM (active); in [6], 5.35 µM (active); in assay [7] it was 19 µM (active). For the same molecule, the activity change, positive = activation in assay [10] is -53.6% [at 42.5 µM].
Regarding `CCCC(c1cc(C(C)(C)C)c(O)cc1C)c1cc(C(C)(C)C)c(O)cc1C`, the Potency entry in [1] and in assay [5] was “inactive” in each case. The Potency in assay [8] is 25.6 µM (active); in [9] it was 15.5 µM (active); in assay [3], 39.4 µM (active); in assay [4] it was 19.7 µM (active); in assay [6], 31.3 µM (active); in assay [7], 49.6 µM (active). Further, the activity change, positive = activation in [10] was -83.3%.
For the molecule `CC(C)(C)NC(=O)[C@@H]1C[C@@H]2CCCC[C@@H]2CN1C[C@@H](O)[C@H](Cc1ccccc1)NC(=O)[C@H](CC(N)=O)NC(=O)c1ccc2ccccc2n1`, the Potency is 51.2 µM (active) in assay [1]; 51.2 µM (active) in [8]; 19.6 µM (active) in [9]; 55.7 µM (active) in [3]; 19.7 µM (active) in assay [4]. Also, the activity change, positive = activation in assay [10] was -72.5%. Further, the Potency result in assay [5] was “inactive”.
Turning to `O=C(OCC(COC(=O)c1ccccc1)(COC(=O)c1ccccc1)COC(=O)c1ccccc1)c1ccccc1`, the Potency entry in [1], in assay [8], in assay [9], in [3], in [5] and in assay [6] was “inactive” in each case. Also, the activity change, positive = activation in assay [10] is 9.84%. In assay [4], the Potency is 48.9 µM (active).
Turning to `O=C(NO)C1(NS(=O)(=O)c2ccc(Oc3ccc(F)cc3)cc2)CCOCC1`, the Potency result in assay [1], in [8], in assay [3], in assay [5] and in assay [6] was “inactive” each time. Moreover, the Potency in assay [9] was 27.3 µM (active). Besides, the activity change, positive = activation in assay [10] was -35.1%.
Regarding `C=C(C)C(=O)OCC(O)COc1ccc(C(C)(C)c2ccc(OCC(O)COC(=O)C(=C)C)cc2)cc1` (stereo not given), the Potency entry in assay [1] and in assay [5] was “inactive” throughout. The Potency in assay [8] is 35.7 µM (active); in [9], 27.3 µM (active); in [3] it was 19.5 µM (active); in [4] it was 12.3 µM (active). Further, in assay [10], the activity change, positive = activation was -80.3%.
On to `COc1cc(-c2ccc(N=C=O)c(OC)c2)ccc1N=C=O`, for which the Potency entry in assay [1], in assay [8], in assay [9], in assay [3], in assay [4] and in assay [5] was “inactive” each time. The Potency result in [6] and in assay [7] was “inactive” throughout. Besides, the activity change, positive = activation in assay [10] is -0.106% [at 42.5 µM].
As for `CCCCCCCCNC(C)C(O)c1ccc(SC(C)C)cc1` (stereo not given), the Potency entry in [1] and in assay [5] was “inactive” in each case. Further, the Potency in [8] was 43.8 µM (active); in [9], 23.7 µM (active); in [3] it was 13.4 µM (active); in assay [4] it was 9.52 µM (active); in [6], 13.4 µM (active); in assay [7] it was 16.9 µM (active). The activity change, positive = activation in assay [10] was -63% [at 42.5 µM].
Regarding `O=c1[nH]sc2cc(Cl)ccc12`, the Potency entry in [1], in assay [8], in assay [4], in assay [5] and in assay [7] was “inactive” throughout. Further, the Potency was 0.106 µM (active) in assay [9] and 26.8 µM (active) in [3]. Also, the activity change, positive = activation in assay [10] was -42.9% [at 42.5 µM].
In the case of `Cc1onc(-c2c(Cl)cccc2Cl)c1C(=O)N[C@@H]1C(=O)N2[C@@H]1SC(C)(C)[C@@H]2C(=O)O`, the Potency result in assay [1], in assay [8], in assay [9], in assay [3], in assay [4] and in assay [5] was “inactive” throughout. Further, the Potency result in assay [6] and in assay [7] was “inactive” throughout. In assay [10], the activity change, positive = activation is -4.23% [at 42.5 µM].
In the case of `O=C1C=CC(=O)N1`, the Potency is 14.6 µM (active) in assay [1]; 82.2 µM (active) in assay [8]; 22.5 µM (active) in assay [3]; 12.6 µM (active) in assay [4]; 22.5 µM (active) in assay [6]; 17.8 µM (active) in [7]. The Potency entry in assay [9] was “inactive”. Further, the activity change, positive = activation in assay [10] was -71.7%.
As to `Cc1cccc2c1cc1ccc3cccc4ccc2c1c34`, the Potency result in assay [1], in [8], in assay [9], in assay [3], in assay [5] and in assay [6] was “inactive” in each case. In addition, in assay [10], the activity change, positive = activation was 35.4% (active).
Regarding `CCCCC(CC)CN=C(N)NC(N)=NCCCCCCN=C(N)NC(N)=NCC(CC)CCCC` (stereo not given), the Potency result in assay [1] was “inactive”. Besides, the Potency in assay [8] is 43.8 µM (active); in assay [9], 6.68 µM (active); in [3], 8.49 µM (active); in assay [4] it was 5.35 µM (active); in [6], 8.49 µM (active); in assay [7], 8.49 µM (active). For the same molecule, in assay [10], the activity change, positive = activation is -65.1% [at 42.5 µM].
In the case of `CCCN(CCC)c1c([N+](=O)[O-])cc(C(F)(F)F)c(N)c1[N+](=O)[O-]`, the Potency in [1] was 35.6 µM (active); in [8], 50.4 µM (active); in [9] it was 30.5 µM (active); in assay [3], 54.8 µM (active); in assay [4], 19.4 µM (active); in [7], 54.8 µM (active). Further, the activity change, positive = activation in assay [10] was -75.7%. In assay [5], the Potency result is “inactive”.
`O=C(Nc1cccc(Cl)c1)OCC#CCCl`: the Potency in assay [1] was 113 µM (active); in assay [9], 30.6 µM (active); in [3], 49 µM (active); in [4], 49 µM (active); in [6], 49 µM (active). The Potency result in assay [8] and in assay [5] was “inactive” in each case. Also, the activity change, positive = activation in assay [10] is -74.2%.
Take `Oc1c(Cl)cc(Cl)c2cccnc12`: the results for the Potency in assay [1], in assay [9] and in assay [7] were 39.1 µM (active), 9.44 µM (active) and 9.52 µM (active), respectively. Further, the Potency entry in assay [8], in [3], in assay [5] and in assay [6] was “inactive” each time. In assay [10], the activity change, positive = activation is -66% [at 42.5 µM].
`CCCCCCOC(=O)c1ccc(O)cc1`: the Potency entry in [1], in assay [9], in [3], in assay [5] and in assay [6] was “inactive” each time. The Potency in [8] is 89.9 µM (active) and 101 µM (active); in assay [4] it was 43.7 µM (active) and 21.9 µM (active). For the same molecule, the activity change, positive = activation in assay [10] is 67.7% (active) and 70.3% (active).

Values taken from PubChem BioAssay (Tox21).
